Activity calls are given as the source filed them. How the source made its calls: active means hit-call score of the fitted dose curve at least 0.9, where 1 is the maximum; inactive means score below 0.9.
Columns and labels:
[1] = ATG_E_Box_CIS: Attagene CIS-FACTORIAL HepG2 Assay for human Enhancer Box (E-box) (AID 2282936); conditions: HepG2 E-box cis-reporter transcription, actives raise or lower the signal
Method in brief: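 Measured 24 h post-dosing in HepG2 cells transfected with multiple cis-regulated reporter units, signal being reporter mRNA induction detected by fluorescent RT-PCR with capillary electrophoresis; gain or loss fitted against DMSO.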

[2] = ATG_M_61_CIS: Attagene CIS-FACTORIAL HepG2 Assay for M61 Transcription Factor (Internal Marker) (AID 2282937); conditions: HepG2 Attagene CIS-FACTORIAL M61 internal marker reporter; actives raise or lower the signal
Method in brief: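 Human liver HepG2, transient MRTU transfection (cis promoter elements), 24 h compound. Total RNA → oligo(dT) RT → PCR → FAM label → HpaI → CE. Internal background marker; bidirectional fitting, DMSO = baseline.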

[3] = ATG_EGR_CIS: Attagene CIS-FACTORIAL HepG2 Assay for human Early Growth Response 1 (EGR1) (AID 2282938); conditions: HepG2 Attagene CIS-FACTORIAL EGR reporter mRNA; actives raise or lower the signal
Method in brief: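 Transient transfection of human HepG2 with multiple cis-regulated reporter units, chemical exposure 24 h, total RNA isolated. Reverse transcription, PCR, fluorescent labelling and capillary electrophoresis quantify reporter transcripts; activity fitted bidirectionally against DMSO.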

[4] = ATG_ERE_CIS: Attagene CIS-FACTORIAL HepG2 Assay for Estrogen Response Element (ERE) (AID 2282940); conditions: HepG2 ERE cis-reporter, Attagene RNA transcript; actives raise or lower the signal
Method in brief: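 Transient MRTU transfection of human HepG2; cis-element promoters; 24 h dosing; total RNA → RT (oligo dT) → PCR → 6-FAM primer extension → HpaI digest → CE fluorescence. Bidirectional fit, DMSO baseline.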

[5] = ATG_Ets_CIS: Attagene CIS-FACTORIAL HepG2 Assay for human Erythroblast Transformation Specific (ETS) (AID 2282941); conditions: HepG2 ETS cis-reporter transcription, actives raise or lower the signal
Method in brief: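 Bidirectional fit versus DMSO of reporter mRNA signal, detected by RT-PCR and capillary electrophoresis in HepG2 cells transiently transfected with cis-element reporters and dosed 24 h.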

[6] = biological target: Hepatocyte nuclear factor 3-beta (Homo sapiens) (UniProt Q9Y261); test: ATG_FoxA2_CIS: Attagene CIS-FACTORIAL HepG2 Assay for human Forkhead box A2 (FOXA2) (AID 2282942); conditions: HepG2 cis-reporter transcription factor activity, 24 h; actives raise or lower the signal
Method in brief: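 Transient MRTU transfection of HepG2 liver cells; 24 h treatment; total RNA → oligo(dT) RT → PCR → FAM primer extension → HpaI cut → CE. Bidirectional fit vs DMSO.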

[7] = ATG_FoxO_CIS: Attagene CIS-FACTORIAL HepG2 Assay for human Forkhead box O (FoxO) (AID 2282943); conditions: HepG2 Attagene cis-reporter, FoxO element, mRNA; actives raise or lower the signal
Method in brief: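 HepG2 cells transiently transfected with cis-promoter-driven multiple reporter transcription units; 24 h after chemical dosing, reporter mRNA quantified by RT-PCR, fluorescent primer extension, HpaI digestion and capillary electrophoresis. Bidirectional fitting versus DMSO baseline.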

[8] = ATG_GATA_CIS: Attagene CIS-FACTORIAL HepG2 Assay for human GATA Binding Protein (AID 2282944); conditions: HepG2 GATA cis-element reporter, Attagene multiplex mRNA; actives raise or lower the signal
Method in brief: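 Transient MRTU transfection, HepG2, 24 h compound exposure. Total RNA → oligo(dT) RT → PCR → 6-FAM primer extension → HpaI cut → CE. Bidirectional fit vs DMSO.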

Measured: outcome

Hepatocyte nuclear factor 3-beta (Homo sapiens), sequence (Q9Y261 whole entry, looked up): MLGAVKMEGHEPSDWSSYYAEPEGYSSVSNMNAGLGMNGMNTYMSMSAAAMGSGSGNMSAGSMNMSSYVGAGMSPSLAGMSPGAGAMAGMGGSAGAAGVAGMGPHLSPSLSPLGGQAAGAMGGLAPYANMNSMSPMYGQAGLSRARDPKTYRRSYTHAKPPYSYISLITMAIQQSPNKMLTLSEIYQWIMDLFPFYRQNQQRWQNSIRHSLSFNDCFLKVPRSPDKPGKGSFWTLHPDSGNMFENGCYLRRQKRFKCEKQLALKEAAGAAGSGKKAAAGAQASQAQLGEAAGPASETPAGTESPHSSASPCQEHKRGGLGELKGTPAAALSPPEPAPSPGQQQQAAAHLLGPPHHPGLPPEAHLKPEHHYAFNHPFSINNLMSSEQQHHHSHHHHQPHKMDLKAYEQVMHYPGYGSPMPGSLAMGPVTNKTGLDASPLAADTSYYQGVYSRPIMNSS

CCNC(=S)NCC
inactive: [1] | [2] | [3] | [4] | [5] | [6] | [7] | [8]

— PubChem BioAssay (EPA / NIEHS)
